# tim10-1 inh – inhibits growth of tim10-1 mutant yeast. S. cerevisiae tim10-1 ts strain growth, BacTiter-Glo, 24 h. inhibition, % at 20 µM. 330,000 tested, 2.2% active. AID 463190;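 active means inhibition of at least 40%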;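 further: mutant grown at 25 °C; 0% = DMSO wells with yeast and 100% = wells holding no yeast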
# PfHsp90 yeast 2 – growth inhibition of yeast expressing Plasmodium Hsp90 | S. cerevisiae expressing PfHsp90, BacTiter-Glo ATP, 48 h; yeast lacking PDR1 and PDR3 efflux regulators | inhibition, % at 9.4 µM | 310,000 tested, 0.32% active | AID 504621;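 active means every replicate shows inhibition above about 80%, whatever the replicate mean, limit read from the data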;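 further: 0% = DMSO neutral controls and 100% = 20 µM radicicol positive controls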
# tim23-1 inh – inhibits growth of tim23-1 mutant yeast; inhibition, % at 20 µM; 330,000 tested, 1.3% active; AID 463212; S. cerevisiae tim23-1 growth, BacTiter-Glo luminescence, 24 h;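 active means growth inhibition of the mutant yeast at or above 50%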;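 further: temperature-sensitive mutant grown at 25 °C; plate controls were DMSO-treated mutant yeast for no effect and medium wells lacking yeast for full effect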
# NALP3 yeast inh – blocks the NALP3 inflammasome reconstituted in yeast | 330,000 tested, 0.39% active | Yeast reconstituted NLRP3/ASC/caspase-1, beta-gal luminescence, 24 h | inhibition, % at 10 µM;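 active means inhibition of 50% or more; inactive means inhibition below 50%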;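 further: plate controls were induced DMSO wells for no effect and uninduced yeast grown without galactose for full effect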
# TIM10 inh – TIM10 yeast growth inhibition; S. cerevisiae TIM10 strain growth, BacTiter-Glo luminescence, 24 h; inhibition, % at 10 µM; 330,000 tested, 1.4% active;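 active means inhibition of 40% or more at the single tested concentration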;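 further: wild-type TIM10 isogenic control strain grown at permissive 25 °C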
# tim10-1 confirm – confirmation of tim10-1 mutant yeast growth inhibitors. inhibition, % at 20 µM. shares compounds with tim10-1 inh. 7,400 tested, 56% active. AID 463213. S. cerevisiae tim10-1 ts strain growth, BacTiter-Glo, 24 h;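 active means inhibition of yeast growth at or above a set limit in either of two repeat tests at 20 µM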;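 further: tim10-1 mutant grown at permissive 25 °C to find synthetic lethal compounds; 0% = DMSO yeast wells and 100% = medium wells without yeast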
# tim10 confirm – confirmation of TIM10 yeast growth inhibitors | shares compounds with TIM10 inh | S. cerevisiae tim10 strain growth, BacTiter-Glo luminescence, 24 h | inhibition, % at 10 µM | 4,600 tested, 63% active;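 active means inhibition of yeast growth at or above a set limit in either of two replicates at 10 µM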;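 further: this counterscreen used the strain with wild-type TIM10; 0% = yeast with DMSO and 100% = medium wells lacking yeast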
# tim23-1 conf – confirmation of tim23-1 mutant yeast growth inhibitors; AID 463218; 4,400 tested, 83% active; S. cerevisiae tim23-1 growth, BacTiter-Glo luminescence, 24 h; shares compounds with tim23-1 inh; inhibition, % at 20 µM;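 active means inhibition above about 39% in either of two replicate wells at 20 µM, limit read from the data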;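 further: temperature-sensitive tim23-1 mutant grown at 25 °C; 0% = DMSO wells with yeast and 100% = medium wells without yeast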
# Active calls of the source: *; . = not tested or not shown. Hits are enriched below; roughly 3.7% of the tested compounds scored in any of these assays.
SMILES,tim10-1 inh,PfHsp90 yeast 2,tim23-1 inh,NALP3 yeast inh,TIM10 inh,tim10-1 confirm,tim10 confirm,tim23-1 conf
O=S(=O)(Nc1cccc2cccnc12)c1ccccc1,26,-30,23,11,33,.,.,.
NC1=NC(=O)NC1(c1ccccc1)c1ccccc1,.,-10,.,.,.,.,.,.
COc1cc2sc3cc(NCc4ccc5c(c4)OCO5)ccc3c(=O)c2cc1OC,13,-5,24,16,21,.,.,.
O=c1/c(=C/c2ccco2)sc2nc(-c3ccccc3Br)nn12,45*,3,57*,8,64*,41*,51*,45*
COc1ccc(CCNC(=S)NC(=O)c2cc(OC)c(OC)c(OC)c2)cc1OC,7,-21,-3,6,-5,.,.,.
COc1ccc(CC(=O)OCC(=O)NC2CCCC(C)C2C)cc1 (centres undefined),25,17,31,10,12,.,.,.
COc1ccc(CCNC(=S)NC(=O)c2ccccc2)cc1OC,48*,3,56*,-4,53*,39*,31*,44*
O=C(COC(=O)c1cc(S(=O)(=O)N2CCCCC2)ccc1Cl)NC1CCS(=O)(=O)C1 (centres undefined),-7,19,1,-14,5,.,.,.
O=C(NC1=NCCS1)c1cc(-c2cccs2)nc2ccccc12,48*,-11,50*,6,46*,46*,31*,54*
CCC(/C=C1\Sc2ccc(OC)cc2N1CC)=C\c1sc2ccc(OC)cc2[n+]1CCCS(=O)(=O)[O-],50*,21,33,20,45*,43*,13,.
Cc1cccc(Cn2cc(/C=C/[N+](=O)[O-])c3ccccc32)c1,66*,.,67*,6,67*,71*,82*,74*
Cc1nn(-c2ccccc2)c2c1CC(=O)Nc1ccccc1-2,.,-6,.,.,.,.,.,.
COc1ccc(C(=O)C(/C=N/O)=N/Nc2ccc(F)cc2)cc1,25,-10,22,35,-16,.,.,.
Cc1ccc(CNC(=O)c2ccc([N+](=O)[O-])o2)cc1,62*,8,64*,7,67*,57*,40*,54*
CCCCCCn1c(-c2cccs2)n[nH]c1=S,-51,-24,38,16,-9,.,.,.
CCNc1sc(C(=O)c2cccs2)c(N)c1-c1nc2ccccc2s1,53*,-21,72*,30,45*,31,36*,-6
CC(C)(CNC(=O)c1ccccc1F)CNC(=O)c1ccccc1F,13,2,6,-2,18,.,.,.
COC(=O)N/N=C/c1ccc([N+](=O)[O-])s1,42*,2,83*,37,30,33*,.,88*
CCOc1ccc(/C=C/[N+](=O)[O-])c2ccccc12,51*,-61,73*,6,65*,-9,55*,-108
CCC(=O)c1ccc(OCC(=O)OCC(=O)N(CCC#N)c2ccc3c(c2)OCCO3)cc1,16,.,16,2,-2,.,.,.
COc1ccccc1N=Nc1nc(-c2ccccc2)c(-c2ccccc2)[nH]1,.,5,.,.,.,.,.,.
CC(Cc1cccs1)NC(=O)Nc1ccc(Cl)c(Cl)c1 (centres undefined),47*,-10,52*,25,59*,52*,62*,54*
CC(C)CC(C(=O)OCC(=O)N1CCN(c2ccccc2)CC1)N1C(=O)c2ccccc2C1=O (centres undefined),.,41,.,.,.,.,.,.
Cc1ccc(C)c(NC(=S)N/N=C2/CCCCc3ccccc32)c1,54*,-35,57*,43,45*,35*,-1,44*
Cc1cccc2sc(N(CCCN(C)C)C(=O)c3ccc(S(=O)(=O)N4CCc5ccccc5C4)cc3)nc12,41*,-30,20,11,40*,16,22,.
CN1CCN(/N=C/c2ccc(N(c3ccccc3)c3ccccc3)cc2)CC1,50*,-56,76*,-7,30,-35,.,38
